Measurements published in ChEMBL document CHEMBL3433997, “St. Jude Leishmania screening dataset” (2016).
Values joined by “and” are separate entries in the source; they are usually repeats but may differ in a detail not shown here. Equal values may be shown once.

Tests used:
Assay type in all cases: functional
[1] = biological target: Solute carrier family 2, facilitated glucose transporter member 1 (Homo sapiens) (UniProt P11166); test: ST_JUDE_LEISH: Cytotoxicity at 2uM final concentration against transgenic Leishmania Mexicana promastigotes LmGLUT1 that are glucose transport deficient and complemented with the human glucose transporter GLUT1. Activity is measured by DNA content using SYBR green in vitro
[2] = biological target: Hexose transporter 1 (Plasmodium falciparum) (UniProt O97467); test: ST_JUDE_LEISH: Cytotoxicity at 2uM final concentration against transgenic Leishmania Mexicana promastigotes LmPfHT that are glucose transport deficient and complemented with the Plasmodium falciparum hexose transporter. Activity is measured by DNA content using SYBR green in vitro
[3] = biological target: Glucose transporter (Leishmania mexicana) (UniProt O61059); test: ST_JUDE_LEISH: Cytotoxicity at 2uM final concentration against transgenic Leishmania Mexicana promastigotes LmGT2 that are glucose transport deficient and complemented with the L. Mexicana glucose transporter 2. Activity is measured by DNA content using SYBR green in vitro

Sequence of Solute carrier family 2, facilitated glucose transporter member 1 (Homo sapiens) (P11166 whole entry): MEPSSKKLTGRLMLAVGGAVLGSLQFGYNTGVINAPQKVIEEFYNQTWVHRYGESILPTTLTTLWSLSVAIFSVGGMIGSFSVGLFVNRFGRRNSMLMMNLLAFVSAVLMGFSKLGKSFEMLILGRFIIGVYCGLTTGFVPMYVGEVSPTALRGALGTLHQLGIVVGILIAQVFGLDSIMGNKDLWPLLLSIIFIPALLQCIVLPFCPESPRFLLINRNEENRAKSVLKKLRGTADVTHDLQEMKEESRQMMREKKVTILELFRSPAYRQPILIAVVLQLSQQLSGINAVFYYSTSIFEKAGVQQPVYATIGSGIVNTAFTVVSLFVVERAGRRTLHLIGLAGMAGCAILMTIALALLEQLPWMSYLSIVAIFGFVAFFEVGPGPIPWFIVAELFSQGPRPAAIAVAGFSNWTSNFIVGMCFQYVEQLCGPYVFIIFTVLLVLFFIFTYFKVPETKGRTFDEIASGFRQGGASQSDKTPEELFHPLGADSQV

Compound | inhibition [1] | inhibition [2] | inhibition [3]
FC(F)(F)c1cc(CNCCCNc2nc3ccncc3[nH]2)ccc1Cl | 1.9% | 1.51% | 0.35%
O=C(c1cc(C(=O)Nc2ccccc2)c(=O)n(-c2ccccc2)c1)c1cc(Cl)ccc1O | 3.8% | 3.56% | 2.58%
CCNc1cc(C(=O)N[C@@H](Cc2ccccc2)[C@H](O)CNC(C)C)cc(N2CC(c3ccccc3)CCS2(=O)=O)c1 (stereo not given in full) | 2.23% | 2.11% | 4.05%
CCc1c(CCNCCc2cccc(CCNCCc3ccc(OC)c(OC)c3CC)c2)ccc(OC)c1OC | 2.06% | -1.49% | 0.27%
O=C(NCCCCN1CCCC2c3ccc(O)cc3CCC21)c1ccc(-c2ccccc2)cc1 (stereo not given) | 0.24% and 13.2% | 1.39% and 1.92% | 0.13% and -0.76%
Cc1[nH]cnc1-c1cccc(NC(=O)c2cc3ccccc3s2)c1 | -1.01% | -1.53% | -0.35%
Cc1nc2nc(N)nc(N)c2c(C)c1Cc1ccccc1Cl | 9.22% | 12.6% | 7.89%
CCCNc1ccc(-c2cc(C(N)=O)c3[nH]cc(C4CCN(S(=O)(=O)CC)CC4)c3c2)cn1 | 3.86% | 6.54% | 3.64%
Cc1cccc2nc(-c3ccc(-c4cccc(NC(=O)NCc5ccccc5)c4)cc3)[nH]c12 | 0.35% | 1.64% | 1.98%
FC(F)(F)c1cccc(-c2cc(NCCCn3ccnc3)nc(-c3ccncc3)n2)c1 | -3.57% | -1.14% | -0.33%
COc1ccc(CN(C)CCCOc2ccc(NC(=O)C=Cc3ccc(C(C)(C)C)cc3)cc2)cc1OC | 13.9% | 9.61% | 9.75%
Nc1nc(N)c2c(ccc3c2cnn3S(=O)(=O)N2CCCC2)n1 | -1.43% | 0.03% | -2.01%
NC(=S)Cc1ccc2c(c1)OCO2 | -0.08% | -0.33% | -0.59%
CC(=O)Nc1ccc(C(=O)Nc2cccc(-c3csc(-c4nc5ccccc5[nH]4)c3)c2)cn1 | 0.54% | 1.56% | -0.51%
N#Cc1ccc2c(c1)CN(C1CCC(NC(=O)C3=Cc4cc(Cl)ccc4OC3)CC1)CCC2 (stereo not given) | 8.34% | 6.19% | 5.6%
O=C(Cn1c(CCc2cccc(F)c2F)nc(=O)c2ccccc21)N(Cc1ccc(-c2ccc(C(F)(F)F)cc2)cc1)C1CCN(C2CCOCC2)CC1 | 1.91% | 2.37% | 1.17%
CCNc1cc(C(=O)N[C@@H](Cc2ccccc2)[C@H](O)CNC(C)(C)Cc2cccc(Cl)c2)cc(N2CCCCS2(=O)=O)c1 | 5.21% | 1.94% | 6.82%
O=C(NCCN1CCCCC1)N1CCCN(c2ncnc3cc(-c4ccccc4)sc23)CC1 | 2.21% | 1.64% | 2.05%
c1ccc(CN2CCN(CCCCNc3c4ccccc4nc4ccccc34)CC2)cc1 | 31.7% | 37.9% | 19.4%
Cc1ccc(C)c(Sc2ccc(NC(=O)CN3CCN(C(=O)c4ccco4)CC3)cc2)c1 | 0.6% | 0.52% | 0.17%
CCn1c(CN2CCC(C)CC2)nc2cc(NC(=O)c3cccs3)ccc21 | 9.93% | 9.8% | 12.5%
CCNc1cc(C(=O)N[C@@H](Cc2ccccc2)[C@H](O)CN[C@H](C)c2ccccc2)cc(N2CCCC2=O)c1 | 4.44% | 3.88% | -0.89%
O=C(/C=C/c1ccc(Cl)c(Cl)c1)NCCCCCN1CCC(NS(=O)(=O)c2cc(Cl)cc(Cl)c2)CC1 | 3.59% | 3.03% | 3.19%
Cc1cc(N[C@@H](CC(C)C)C(=O)NCc2cccs2)nc(NCCc2cccs2)n1 | 7.52% | 5.28% | 3.84%

Compound | inhibition [1] | inhibition [2] | inhibition [3]
Cc1cc(NC(=O)NC(=N)N)ccc1Cl | 6.27% | 5.72% | 3.21%
Cc1nc2nc(N)nc(N)c2c(C)c1Cc1ccc(N)cc1 | 3.4% | 8.1% | 1.88%
Cc1[nH]c(-c2ccc(F)cc2)cc1C(=O)NC1CCN(Cc2ccccc2)CC1 | 1.59% | 3.23% | -0.98%
CCOC(=O)c1c(CSc2ccccc2)oc2cc(CN(C)C)c(O)c(Cl)c12 | 1.18% | 0.44% | -0.41%
COc1cc(NC(=O)N2CCc3ccc(OCCN4CCCCC4)cc32)cc(C(F)(F)F)c1 | 0.69% | 1.18% | 3.59%
N#Cc1ccnc(-c2ccc(CNC3CCN(CC4Cn5c(=O)ccc6ccc(F)c4c65)CC3)cc2)c1 (stereo not given) | 9.83% | 8.44% | 4.88%
OCC(c1ccccc1)n1c(COc2ccc(Cl)cc2)nc2c(OCCCN3CCCCC3)cccc21 (stereo not given) | 12.9% | 9.11% | 6.47%
O=C(N[C@@H](CC1CCCCC1)C(=O)NC1CCCCC1)c1ccc(O)c(-c2cccc(C(F)(F)F)c2)c1 | -2.73% | -1.15% | -3.33%
O=C(/C=C/c1ccc(Cl)cc1Cl)N1CCC(CCN2CCC(c3c[nH]c4ccccc34)CC2)CC1 | 3.54% | 4.28% | 5.09%
COc1ccccc1C1CCN(C2CCC(NC(=O)c3cc4ccccc4[nH]3)CC2)CC1 (stereo not given) | -0.02% | -0.24% | 2.29%
COc1ccc(CN(C)C(=O)CCNS(=O)(=O)c2ccc3c(c2)OCCCO3)cc1F | 5.25% | 6.84% | 7.12%
CCC(C)c1ccc(NC(=O)c2ccc(S(=O)(=O)Nc3ccc(OC)c(N4CCN(CC5CC5)CC4)c3)cc2)cc1 (stereo not given) | 1.59% | -0.83% | -1.88%
COc1ccccc1CCNc1nc(C)cc(N[C@@H](Cc2ccccc2)C(=O)NCCc2ccccc2)n1 | 7.15% | 7.61% | 2.86%
Cc1ccc(F)c(OCC2CCN(c3ccc(C(=O)NC4CC4)cn3)CC2)c1 | 3.7% | 2.89% | -1.65%
CC1CC1C(=O)NC1CCN(CC2(c3ccccc3)CCCCC2)CC1 (stereo not given) | 0.87% | 1.18% | -0.67%
COc1cccc(C(=O)NC(c2ccccc2OC)c2cc(Cl)c3cccnc3c2O)c1 (stereo not given) | -1.87% | -2.45% | 0.13%
CCOc1cc(C)ccc1C1CCN(CCCCNC(=O)c2ccc(-c3ccc(C(F)(F)F)cn3)cc2)CC1 | 10.4% | 9.74% | 7.82%
CC(C)N1CCN(C(=O)c2ccc(CNCCCN3CCN(c4cccc(Cl)c4Cl)CC3)s2)CC1 | 1.17% | 1.06% | -0.54%
Cc1ccc(-c2nnc3c4ccccc4c(C)nn23)cc1S(=O)(=O)N1CCN(CCO)CC1 | 0.38% | 0.96% | -0.93%
O=C(N/C(=C/c1cccc([N+](=O)[O-])c1)c1nc2ccccc2[nH]1)c1cccc(Br)c1 | 2.64% | 1.64% | -0.27%
CN(C)CC(=O)Nc1ccc(Nc2nccc(NCC(O)c3ccccc3)n2)cc1 (stereo not given) | 1.63% | 2.79% | 0.21%
CCOC(=O)c1ccc(N(CCCN(CCCN(c2ccc(C(=O)OCC)cc2)S(=O)(=O)c2ccc(C)cc2)CCc2ccc(O)cc2)S(=O)(=O)c2ccc(C)cc2)cc1 | 2.89% | 2.43% | 1.65%
NS(=O)(=O)c1ccc(CNc2ccc3ncc(-c4ccc(OC(F)(F)F)cc4)n3n2)cc1 | 4.71% | 4.62% | 4.53%
CC1(C)C(=O)Nc2ccc3c(c21)CC1SC(=O)NN=C31 (stereo not given) | -0.91% | 0.11% | 0.01%

Compound | inhibition [1] | inhibition [2] | inhibition [3]
COc1ccc(-c2nnc(Sc3ccc(C#N)c([N+](=O)[O-])c3)n2CCC(C)C)cc1 | 5.19% | 5.04% | -0.81%
FC(F)(F)c1ccc2[nH]ccc(=NN=Cc3ccccc3Cl)c2c1 | 2.85% | 1.66% | 1.62%
CN1CCC(COc2ccc(CN3CCC(NC(=O)c4cccc(Cl)c4)CC3)cc2)CC1 | 2.48% | 3.13% | 0.42%
Cc1[nH]c(C)c(-c2ccc(/C=C/c3ccccn3)cc2)c(=O)c1Cl | 4.28% | 4.49% | 5.12%
Cc1cc(NC2CCN(CC3CCCCC3)C2)nc(Nc2ccc(Br)cc2)n1 (stereo not given) | -0.39% | 2.78% | 0.66%
CC[C@@H]([C@@H](Cc1cc2ccccc2s1)C(=O)N[C@@H](CCCCNC(=O)OCc1ccccc1)C(=O)Nc1ccccn1)N(O)C=O | 5.52% | 4.31% | 3.75%
Cc1nc(C)c(-c2ccc(S(=O)(=O)c3ccc(Cl)cc3)cc2)c(O)c1Cl | 9.02% | 5.86% | 7.16%
COc1cc(C(=O)Nc2cccc(-c3cn4ccc(C)cc4n3)c2)cc(OC)c1OC | 17.1% | 8.22% | 6.63%
COc1ccc(Nc2ncc3c(-c4cccc(NC(=O)Cc5cccc(O)c5)c4)c[nH]c3n2)cc1OC | -1.87% | 1.51% | 3.39%
CC[C@H](C)CNC(=O)c1cncc(-c2cccc(CNCCCc3ccccc3)c2)c1 | 4.76% | 3.06% | 4.25%
COc1ccc2cc(C(C)NC3CCN(c4cccc(NC(=O)c5ccncc5)c4)CC3)ccc2c1 (stereo not given) | 0.03% | -0.06% | -1.47%
Cc1[nH]c2ccc(-c3ccccc3)cc2c(=O)c1Br | 1.91% | 4.13% | -0.5%
Oc1ccc2c(CNCCc3ccccc3)c(O)ccc2c1CNCCc1ccccc1 | 8.01% | 6.13% | 6.71%
Cc1ccc(CNc2cc(C(F)(F)F)nc(-c3ccc(S(C)(=O)=O)cc3)n2)cc1 | 9.86% | 11.2% | 9.59%
NC(=O)C1CCN(Cc2cccc(-c3ccc(-c4nc5cc(C(F)(F)F)ccc5[nH]4)cc3)c2)CC1 | -1.36% | -1.5% | -2.94%
COc1ccc(-c2cccc(NC(=O)c3ccc(C#N)cc3)c2)cc1CN1CCCN(C)CC1 | 3.34% | 2.59% | 0.9%
FC(F)(F)c1ccc2[nH]c(-c3ccc(-c4ccc(CNCc5cnn(-c6ccccc6)n5)cc4)cc3)nc2c1 | 2.68% | 0.52% | 0.17%
CC1(C)N=C(N)N=C(N)C1c1ccc(Cl)c(Cl)c1 (stereo not given) | 0.69% | 2.94% | 1.36%
O=C(N[C@@H](Cc1cc(F)cc(F)c1)[C@H](O)CNCc1cccc(C(F)(F)F)c1)c1cc(C2CCCC2)cc(N2CCCC2=O)c1 | 1.51% | 1.51% | 1.95%
Cc1sc2cc(Cl)cc(Cl)c2c1S(=O)(=O)Nc1ccc2nccc(N3CCNCC3)c2c1 | -1.42% | -0.22% | -0.24%
CC1(C)NC(N)=NC(=N)N1OCCOc1cccc(C(F)(F)F)c1 | 1.04% | 0.2% | 2.45%
CC(=O)Nc1ccc(Cl)c(Cl)c1 | -0.84% | 0.05% | -0.72%
